DT40 TDP1 CPT: DT40-hTDP1 cell growth loss with CPT | Potency, µM (titrated, usually from 46.2 µM), hits mostly inhibitors | chicken DT40 Tdp1-/-;hTDP1 cells + 20 nM CPT, ATP luminescence, 48 h | 420,000 tested, 12% active; note: nearly all actives have a fitted effect of over 55% in size
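Chicken DT40 Tdp1-/- cells complemented with human TDP1, 400 cells/well, exposed to compounds plus 20 nM camptothecin for at least 48 h at 37 C; viability read as ATP content by CellTiter-Glo luminescence.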
HT1080-NT tox: kills 2HG-producing HT-1080-NT fibrosarcoma cells. AID 686970. HT-1080-NT fibrosarcoma viability, CellTiter-Glo ATP luminescence, 48 h. Potency, µM (highest dose often 46.1 µM), hits mostly cytotoxic. 360,000 tested, 1.6% active;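 note: NT is the 2HG producing partner of a matched IDH1 knockdown line; nearly all actives have a fitted effect of over 55% in size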
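Luminescent CellTiter-Glo readout after 48 hours of compound exposure at 37 degrees C defined viability of HT-1080-NT cells. Activity was normalized to DMSO wells and cell-free media wells; concentration-response curves were fitted and assigned curve classes.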
IL-1B inflam inh: inhibitors of inflammasome signaling (IL-1 beta secretion). THP-1 LPS/ATP IL-1B secretion, AlphaLISA, 16 h; stronger effect = lower value. 360,000 tested, 4.7% active. activity change, % at 57.5 µM. AID 743279; in the data active = activity change below about -50%; inconclusive = mostly about -30% to -49%
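THP-1 cells pretreated 1 hr with compounds (up to 57.5 uM final), then stimulated with LPS (250 ng/mL final) plus ATP (1.25 mM final); secreted IL-1B measured by AlphaLISA after 16 hr, decreased signal indicating inhibition.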
DT40 TDP1 no CPT: qHTS for Inhibitors of human tyrosyl-DNA phosphodiesterase 1 (TDP1): qHTS in cells in absence of CPT. AID 686978, 2013. Potency, µM (top dose mostly 46.2 µM), actives largely listed as inhibitors. DT40 Tdp1-/- hTDP1 cells, no CPT, ATP luminescence, 48 h. 420,000 tested, 15% active; note: nearly all actives have a fitted effect of over 55% in size
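DT40 Tdp1-/-;hTDP1 cells, no CPT (DMSO vehicle only), 400 cells/well; compounds pin-transferred; ≥48 hr, 37 °C; CellTiter-Glo 30 min RT dark, luminescence read.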
ELG1 DNA repair: ELG1-dependent DNA repair inhibition; 330,000 tested, 2.3% active; HEK293T ELG1-luciferase reporter, luminescence, 16 h; DNA damage induced by 5-fluorouridine; AID 504467; Potency, µM (top dose mostly 46.1 µM), usual class: inhibitors; note: nearly all actives have a fitted effect of over 55% in size
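Quantitative HTS, concentration-response format. 2,000 cells/well co-treated with 5-fluorouridine and compound, 16 hr in 5% CO2 at 37 °C; ONE-Glo luminescence read after 30 min.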
HT1080 IDH1KD tx: kills HT-1080 cells with IDH1 knockdown | HT-1080 IDH1 knockdown viability, ATP luminescence, 48 h | 360,000 tested, 2% active | Potency, µM (doses to about 46.1 µM), hits mostly cytotoxic | AID 686971
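Using the IDH1-knockdown HT-1080 line run in the same batch and compound series as the NT line, viability after 48 h at 37 °C was determined by CellTiter-Glo luminescence and expressed as % activity.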
A number is an active result; n = inactive; u = inconclusive; x = not tested or not shown; [ ] = dose if it differs, or a comment. This is a sample that favours compounds with a hit; in the whole collection about 19% have one here. Unless noted, calls come from the whole dose curve; as a rule, active = well fitted curve in the direction sought with a large enough effect; inconclusive = small, poorly fitted or top-dose-only effect, or another doubt; inactive = no such curve, though single readings can be large; an effect the other way counts as inactive or inconclusive.

SMILES	DT40 TDP1 CPT	HT1080-NT tox	IL-1B inflam inh	DT40 TDP1 no CPT	ELG1 DNA repair	HT1080 IDH1KD tx
C[C@]12CC[C@H]3[C@@H](CC=C4C[C@@H](O)CC[C@@]43C)[C@@H]1CC[C@@H]2O	n	x	x	n	x	x
C=CCn1c(O)c(C(CC)=NCCc2c[nH]c3ccccc23)c(=O)[nH]c1=O	u	u	n	16µM	u	u
CN1C(=O)C(=Cc2ccc(N3CCOCC3)o2)C(=O)N(C)C1=O	n	n	n	n	u	n
Fc1ccc(CCNCc2ccc(Cl)c(Cl)c2)cc1	u	u	-53	n	n	u
COc1ccc(CCNCc2ccncc2)cc1OC	n	n	n	n	u	n
COc1ccc(OCCn2c(NC(=O)c3ccc(OC)cc3)nc3ccccc32)cc1	18µM	x	x	16µM	x	x
CC[C@H]1C2C[C@H]3[C@@H]4N(C)c5ccccc5C45C[C@H](C2[C@H]5O)N3[C@@H]1O (some centres undefined)	u	n	n	n	n	n
CN(C)[C@H](Cc1ccccc1)c1ccccc1	n	x	x	n	x	x
Cc1cc(C(=O)CS(=O)(=O)c2ccccc2)cc(C)c1OC(=O)N(C)C	u	n	n	18.4µM	u	n
CCn1c(=O)oc2cc(NC(=O)CCl)ccc21	11.6µM	8.2µM	-99.8	14.6µM	u	5.17µM
O=c1[nH]c(=O)n(CCC2=CCCCC2)c(O)c1C=NC1CCN(Cc2ccccc2)CC1	14.6µM	n	u	16.4µM	u	n
COP(=O)(OC)c1nc(-c2cccc3ccccc23)oc1N1CCOCC1	n	n	n	18µM	n	n
CC(C)C[C@H](NC(=O)[C@H](Cc1ccccc1)NC(=O)CNC(=O)[C@H](CS)N(C(=O)[C@@H](N)Cc1ccc(O)cc1)C(C)(C)C)C(=O)N([C@H](C(=O)O)[C@H](C)O)C(C)(C)C	n[4.12 µM]	x	x	n[4.12 µM]	x	x
COP(=O)(OC)c1nc(-c2cccc3ccccc23)oc1NCCc1ccccc1	u	u	-95	u	u	u
COC[C@]12CN(C)C3C4[C@H](OC)[C@H]1C3([C@@H](OC)C[C@H]2O)[C@@H]1C[C@@]2(O)[C@H](OC(=O)c3ccccc3)[C@@H]1[C@]4(OC(C)=O)[C@@H](O)[C@@H]2OC	n	n	n	n	x	n
Cc1ccc(CNC(=O)c2ccc(CSc3nc4ccncc4n3Cc3ccc(C)cc3)cc2)cc1	5.2µM	x	x	8.2µM	x	x
Cc1noc(C)c1C(=O)N1CCC2(CCCN(CC(C)C)C2)CC1	n	x	x	n	x	x
COc1ccc(NC(=S)NC(NC(=O)CF)C(Cl)(Cl)Cl)cc1[N+](=O)[O-] (centres undefined)	n	n	n	n	n	n
Cn1c(O)c(C(=Nc2ccccc2)SCc2ccc(Cl)cc2)c(=O)n(C)c1=O	4.6µM	u	n	3.3µM	u	u
Cc1ccc(C(=O)NC2CC3CCC(C2)N3)cc1 (centres undefined)	n	n	u	n	n	n
COC1CC(C)C(OC)c2cc(O)cc(c2O)NC(=O)C(C)=CC=CC(C)C(OC(N)=O)C(C)=CC(C)C1OC (centres undefined)	0.092µM	n	-101	0.15µM	x	23µM
CCOP(=S)(OCC)SCSP(=S)(OCC)OCC	n	n	n	u	x	n
C=CCc1cc(C)ccc1OCCCC(C(=O)OCC)C(=O)OCC	n	n	n	u	n	n
CN1CCN(Cc2ccc3ccccc3c2)CC1	n	n	n	n	n	n
CC(=NCCC(c1ccccc1)c1ccccc1)c1c(O)n(C)c(=O)n(C)c1=O	21µM	n	n	13µM	u	n
SMILES	DT40 TDP1 CPT	HT1080-NT tox	IL-1B inflam inh	DT40 TDP1 no CPT	ELG1 DNA repair	HT1080 IDH1KD tx
Cc1ccccc1NCC(=O)N/N=C/C(Br)=C/c1ccccc1	5.2µM	u	u	13µM	n	18µM
CC1=C(C(=O)Nc2ccccc2)C(c2ccc(C)cc2)N=C(Nc2nc3ccccc3o2)N1 (centres undefined)	18µM	u	n	u	u	11µM
COc1cc(OC)c(OC)cc1CNCCc1ccc(F)cc1	u	n	n	12µM	n	n
CCOC(=O)C1=C(C)N=C2c3ccccc3C(=O)C2C1c1ccc(Cl)cc1 (centres undefined)	u	u	-51.9	u	20.6µM	u
CC(=O)c1ccc(-c2ccccc2)cc1	n	n	n	n	u	n
Cc1nc2ccc(Br)cc2c(=O)n1-c1ccc([N+](=O)[O-])c(C(F)(F)F)c1	u	n	n	n	n	n
Cc1ccc(NC(=O)NCc2ccc3c(c2)CCN3C(=O)c2ccccc2)c(Cl)c1	u	x	x	23µM	x	x
NC1CCCCC1N=Cc1c(O)n(CCc2ccc(F)cc2)c(=O)[nH]c1=O (centres undefined)	u	n	n	18.4µM	n	n
O=CN1CCCCC1C1CC[C@H]2CCCCN2C1 (some centres undefined)	n	x	x	n	x	x
Cc1ccc(C(=O)N2CC2C)cc1 (centres undefined)	n	n	n	n	x	n
CCOC(=O)C1(C)CCCN1C(=O)c1cccs1 (centres undefined)	n	u	n	n	x	n
C[C@]1(O)CCC2C3CC[C@@H]4CC(=O)CC[C@]4(C)C3CC[C@@]21C (some centres undefined)	18µM	n	n	u	n	n
FC(F)(F)c1ccc2c(c1)N(CCCN1CCN(CCCl)CC1)c1ccccc1S2	8.2µM	u	-116	8.2µM	n	u
CCC1CN1P(=O)(N1CCCC1)N1CC1CC (centres undefined)	u	n	n	u	x	n
COc1ccc(CCNCc2ccc(Br)cc2)cc1OC	21µM	n	n	u	n	n
Cc1ccc(C)c(S(=O)(=O)Nc2ccc3c(c2)CCCN3C(=O)c2cccs2)c1	16µM	x	x	18µM	x	x
c1ccc(C(c2ccccc2)N2CCN(c3ccc4ccccc4n3)CC2)cc1	u	n	n	u	n	n
O=P1(NCCCn2cc[n+](Cc3nc4ccccc4[nH]3)c2)C=C(c2ccccc2)OC(c2ccccc2)=C1	n	n	n	n	n	n
Cc1cccc(C(=O)Nc2ccc(Cl)cc2C(=O)c2ccccc2)c1	n	n	n	n	u	n
CCc1ccc(CNCCc2ccc(F)cc2)cc1	u	n	-83	u	n	n
Cc1ccccc1CCNCc1ccc(Br)cc1	u	u	-65	u	n	u
COc1ccc(-n2nc(C(=O)NCC(=O)N3CCC4(CC3)OCCO4)c3ccccc3c2=O)c(OC)c1	n	n	n	n	u	n
O=c1[nH]c(=O)n(CCC2=CCCCC2)c(O)c1/C=N/Nc1ccccc1	n	u	n	n	n	u
CCc1ccc(OCCCN=C(C)c2c(O)n(C)c(=O)n(C)c2=O)cc1	13µM	n	n	18µM	u	u

From PubChem BioAssay
